Source: PubChem BioAssay AID651903 (Broad Institute, 2012)
Screen size: about 22,000 compounds; about 1,100 (5%) were called active. Cut-off read from the data, not from the text of the source: active = activity score above about 55%; inconclusive = no clear call, values can overlap the other calls; inactive = below that. The sample as a whole holds a higher share of actives than the screen did.

Assay: T. cruzi growth inside host cells – cell-based, plate reader, single point, set 2, primary screen (AID 651903);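 note: parasites and compound incubated about four days before reading; 0% = median of neutral control wells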
Details: intracellular Trypanosoma cruzi in host cells, at 5.01 µM, active compounds read high

Which activity score (inhibition) does the source give for C[C@@H]1CN([C@H](C)CO)C(=O)Cc2cc(NC(=O)Nc3cccc4ccccc34)ccc2O[C@@H]1CN(C)Cc1ccc(C(=O)O)cc1 here?
Its activity score (inhibition) is -16% (inactive).

Which activity score (inhibition) does the source give for C[C@H](CO)N1C[C@H](C)[C@@H](CN(C)S(=O)(=O)c2ccccc2)Oc2c(NC(=O)c3ccc(-c4nccs4)cc3)cccc2C1=O here?
The activity score (inhibition) was 20.1% (inactive).

With Cc1noc(C)c1NC(=O)N(C)C[C@@H]1Oc2ccc(NC(=O)Nc3ccc(C(F)(F)F)cc3)cc2C(=O)N([C@H](C)CO)C[C@@H]1C as the molecule, how does the activity score (inhibition) read?
The activity score (inhibition) was 0.983% (inactive).

For COc1ccc(S(=O)(=O)Nc2cccc3c2O[C@@H](CN(C)S(=O)(=O)c2ccc(F)cc2)[C@H](C)CN([C@H](C)CO)C3=O)cc1, which activity score (inhibition) is on record?
Its activity score (inhibition) is -4.59% (inactive).

With C[C@H]1CN([C@@H](C)CO)C(=O)Cc2cc(NC(=O)Cc3ccccc3)ccc2O[C@H]1CN(C)S(=O)(=O)c1ccc(Cl)cc1 as the molecule, how does the activity score (inhibition) read?
The activity score (inhibition) was 30.9% (inactive).

With Cc1ccc(S(=O)(=O)Nc2cccc3c2O[C@H](CN(C)CC2CCCCC2)[C@H](C)CN([C@H](C)CO)C3=O)cc1 as the molecule, how does the activity score (inhibition) read?
The activity score (inhibition) was 2.35% (inactive).

Which activity score (inhibition) does the source give for COc1ccc(CN(C)C[C@H]2Oc3ccc(NC(=O)Cc4ccccc4)cc3CC(=O)N([C@@H](C)CO)C[C@@H]2C)cc1 here?
Its activity score (inhibition) is 71.7% (active).

For C[C@@H]1CN([C@H](C)CO)C(=O)c2cc(NC(=O)Nc3ccc(C(F)(F)F)cc3)ccc2O[C@H]1CN(C)C(=O)Nc1ccccc1, which activity score (inhibition) is on record?
Its activity score (inhibition) is 4.44% (inactive).

For C[C@H](CO)N1C[C@H](C)[C@H](CN(C)C(=O)Nc2ccc3c(c2)OCO3)Oc2ccc(NC(=O)Nc3ccccc3)cc2CC1=O, which activity score (inhibition) is on record?
Its activity score (inhibition) is -2.34% (inactive).

For C[C@H]1CN([C@@H](C)CO)C(=O)Cc2cc(NC(=O)CCCN(C)C)ccc2O[C@@H]1CN(C)Cc1ccc(-c2ccccc2)cc1, which activity score (inhibition) is on record?
Its activity score (inhibition) is -19.2% (inactive).

Which activity score (inhibition) does the source give for Cc1cccc(S(=O)(=O)N(C)C[C@@H]2OCc3cnnn3CCCC(=O)N([C@H](C)CO)C[C@@H]2C)c1 here?
Its activity score (inhibition) is 5.66% (inactive).

For Cc1ccc(S(=O)(=O)Nc2ccc3c(c2)CC(=O)N([C@@H](C)CO)C[C@H](C)[C@H](CN(C)Cc2ccccc2)O3)cc1, which activity score (inhibition) is on record?
Its activity score (inhibition) is 12.2% (inactive).

With C[C@H]1CN([C@@H](C)CO)C(=O)c2cccc(NS(C)(=O)=O)c2O[C@@H]1CN(C)C(=O)Nc1ccc(F)cc1 as the molecule, how does the activity score (inhibition) read?
Its activity score (inhibition) is -4.72% (inactive).

Which activity score (inhibition) does the source give for Cc1ccc(S(=O)(=O)N(C)C[C@H]2Oc3c(NC(=O)C4CC4)cccc3C(=O)N([C@@H](C)CO)C[C@@H]2C)cc1 here?
Its activity score (inhibition) is 0.737% (inactive).

Which activity score (inhibition) does the source give for Cc1ccc(S(=O)(=O)N(C)C[C@H]2OCCCC[C@@H](C)Oc3ccc(NS(C)(=O)=O)cc3C(=O)N([C@H](C)CO)C[C@@H]2C)cc1 here?
The activity score (inhibition) was 4.35% (inactive).

With CC(C)NC(=O)Nc1cccc2c1O[C@H](CN(C)Cc1ccc3c(c1)OCO3)[C@H](C)CN([C@H](C)CO)C2=O as the molecule, how does the activity score (inhibition) read?
The activity score (inhibition) was -10.8% (inactive).

Which activity score (inhibition) does the source give for CC(C)NC(=O)Nc1cccc2c1O[C@@H](CN(C)S(=O)(=O)c1ccc(F)cc1)[C@@H](C)CN([C@H](C)CO)C2=O here?
The activity score (inhibition) was -25.4% (inactive).

Which activity score (inhibition) does the source give for C[C@H](CO)N1C[C@H](C)[C@H](CN(C)Cc2ccncc2)Oc2ccc(NS(=O)(=O)c3ccc(F)cc3)cc2CC1=O here?
Its activity score (inhibition) is -4.01% (inactive).

Which activity score (inhibition) does the source give for COc1ccc(NC(=O)Nc2ccc3c(c2)CC(=O)N([C@@H](C)CO)C[C@H](C)[C@H](CN(C)C(=O)Nc2ccc4c(c2)OCO4)O3)cc1 here?
Its activity score (inhibition) is -16.4% (inactive).

For CC(C)NC(=O)N(C)C[C@@H]1Oc2c(cccc2N(C)C)C(=O)N([C@H](C)CO)C[C@@H]1C, which activity score (inhibition) is on record?
The activity score (inhibition) was -30.9% (inactive).

For C[C@@H]1CN([C@@H](C)CO)C(=O)c2cccc(N(C)C)c2O[C@H]1CN(C)S(=O)(=O)c1cccs1, which activity score (inhibition) is on record?
The activity score (inhibition) was -13.3% (inactive).

With C[C@@H]1CN([C@@H](C)CO)C(=O)Cc2cc(NC(=O)Nc3cccc4ccccc34)ccc2O[C@@H]1CN(C)CC1CCCCC1 as the molecule, how does the activity score (inhibition) read?
The activity score (inhibition) was 59.9% (active).

For C[C@@H]1CN([C@@H](C)CO)C(=O)c2cc(NS(=O)(=O)c3ccc(Cl)cc3)ccc2O[C@H]1CN(C)S(=O)(=O)c1cn(C)cn1, which activity score (inhibition) is on record?
The activity score (inhibition) was -11.5% (inactive).

For C[C@@H]1CN([C@@H](C)CO)C(=O)Cc2cc(NC(=O)Nc3ccc4c(c3)OCO4)ccc2O[C@@H]1CN(C)CC1CCCCC1, which activity score (inhibition) is on record?
The activity score (inhibition) was 78.2% (active).

For C[C@@H]1CN([C@@H](C)CO)C(=O)c2cc(NC(=O)Nc3ccccc3)ccc2O[C@H]1CN(C)C(=O)Nc1ccc(F)cc1, which activity score (inhibition) is on record?
Its activity score (inhibition) is -1.8% (inactive).

With C[C@H]1CN([C@@H](C)CO)C(=O)Cc2cc(NC(=O)Cc3cn(C)c4ccccc34)ccc2O[C@@H]1CN(C)Cc1ccc(C(F)(F)F)cc1 as the molecule, how does the activity score (inhibition) read?
The activity score (inhibition) was 65.6% (active).

With C[C@H](CO)N1C[C@H](C)[C@H](CN(C)Cc2ccc(-c3ccccc3)cc2)Oc2ccc(NC(=O)Nc3ccc(F)cc3)cc2CC1=O as the molecule, how does the activity score (inhibition) read?
Its activity score (inhibition) is 58.8% (active).

With C[C@H]1CN([C@@H](C)CO)C(=O)Cc2cc(NC(=O)Nc3ccccc3)ccc2O[C@H]1CN(C)Cc1ccncc1 as the molecule, how does the activity score (inhibition) read?
Its activity score (inhibition) is 6.16% (inactive).

With C[C@H](CO)N1C[C@H](C)[C@H](CN(C)C)Oc2ncc(/C=C/c3ccccc3)cc2C1=O as the molecule, how does the activity score (inhibition) read?
Its activity score (inhibition) is 71.7% (active).

Which activity score (inhibition) does the source give for C[C@@H]1CN([C@@H](C)CO)C(=O)c2cccc(NC(=O)CCCCCC(=O)Nc3ccccc3N)c2O[C@@H]1CN(C)CC1CCCCC1 here?
Its activity score (inhibition) is 17.2% (inactive).

With C[C@H]1CN([C@@H](C)CO)C(=O)c2cccc(NC(=O)Nc3ccccc3)c2O[C@H]1CN(C)Cc1ccc(Oc2ccccc2)cc1 as the molecule, how does the activity score (inhibition) read?
The activity score (inhibition) was 13.5% (inactive).

With C[C@@H]1CN([C@@H](C)CO)C(=O)c2cccc(NC(=O)c3cnccn3)c2O[C@H]1CN(C)Cc1ccc(C(=O)O)cc1 as the molecule, how does the activity score (inhibition) read?
Its activity score (inhibition) is 2.36% (inactive).

With Cc1ccc(S(=O)(=O)N(C)C[C@H]2Oc3ccc(NS(C)(=O)=O)cc3CC(=O)N([C@@H](C)CO)C[C@H]2C)cc1 as the molecule, how does the activity score (inhibition) read?
Its activity score (inhibition) is 5.47% (inactive).

Which activity score (inhibition) does the source give for C[C@H](CO)N1C[C@H](C)[C@H](CN(C)S(=O)(=O)c2ccccc2)Oc2c(NC(=O)CCCCCC(=O)Nc3ccccc3N)cccc2C1=O here?
The activity score (inhibition) was 58.6% (active).

Which activity score (inhibition) does the source give for C[C@H](CO)N1C[C@H](C)[C@H](CN(C)Cc2ccc(C(=O)Nc3ccccc3N)cc2)Oc2ccc(NS(C)(=O)=O)cc2C1=O here?
The activity score (inhibition) was 16% (inactive).

For C[C@H](CO)N1C[C@H](C)[C@H](CN(C)Cc2ccccc2)Oc2ncc(-c3ccccc3)cc2C1=O, which activity score (inhibition) is on record?
Its activity score (inhibition) is -4.22% (inactive).

For COc1ccc(S(=O)(=O)N(C)C[C@H]2Oc3ccc(NS(=O)(=O)c4c(C)noc4C)cc3CC(=O)N([C@@H](C)CO)C[C@H]2C)cc1, which activity score (inhibition) is on record?
The activity score (inhibition) was -2.67% (inactive).

Which activity score (inhibition) does the source give for C[C@@H]1CN([C@H](C)CO)C(=O)Cc2cc(NC(=O)CCC(F)(F)F)ccc2O[C@@H]1CN(C)CC1CCCCC1 here?
The activity score (inhibition) was -9.63% (inactive).

Which activity score (inhibition) does the source give for C[C@@H]1CN([C@@H](C)CO)C(=O)Cc2cc(NC(=O)C3CCCCC3)ccc2O[C@@H]1CN(C)Cc1ccc(-c2ccccc2)cc1 here?
The activity score (inhibition) was 43.3% (inactive).

Which activity score (inhibition) does the source give for Cc1ccc(S(=O)(=O)N(C)C[C@@H]2Oc3ccc(NC(=O)Cn4cnnn4)cc3CC(=O)N([C@H](C)CO)C[C@H]2C)cc1 here?
Its activity score (inhibition) is 9.72% (inactive).

With C[C@@H]1CN([C@H](C)CO)C(=O)c2cccc(NC(=O)c3cnccn3)c2O[C@@H]1CN(C)Cc1ccncc1 as the molecule, how does the activity score (inhibition) read?
Its activity score (inhibition) is -11.1% (inactive).

Which activity score (inhibition) does the source give for Cc1noc(C)c1NC(=O)Nc1ccc2c(c1)C(=O)N([C@H](C)CO)C[C@H](C)[C@@H](CN(C)S(=O)(=O)c1cn(C)cn1)O2 here?
The activity score (inhibition) was -7.25% (inactive).

For C[C@H](CO)N1C[C@H](C)[C@@H](CN(C)S(=O)(=O)c2ccccc2)Oc2c(NS(=O)(=O)c3cn(C)cn3)cccc2C1=O, which activity score (inhibition) is on record?
Its activity score (inhibition) is -8.44% (inactive).

Which activity score (inhibition) does the source give for Cc1ccc(S(=O)(=O)N(C)C[C@@H]2Oc3c(NC(=O)c4nc5ccccc5s4)cccc3C(=O)N([C@H](C)CO)C[C@@H]2C)cc1 here?
Its activity score (inhibition) is 81.1% (active).

Which activity score (inhibition) does the source give for C[C@H]1CN([C@@H](C)CO)C(=O)CCCn2nncc2CO[C@@H]1CN(C)S(=O)(=O)c1ccccc1C#N here?
Its activity score (inhibition) is -9.5% (inactive).

Which activity score (inhibition) does the source give for C[C@H](CO)N1C[C@H](C)[C@@H](CN(C)Cc2ccc(C(F)(F)F)cc2)Oc2c(NC(=O)NC3CCCCC3)cccc2C1=O here?
The activity score (inhibition) was 78.1% (active).

With CNC[C@@H]1Oc2c(NC(=O)Nc3ccc(OC)cc3)cccc2C(=O)N([C@@H](C)CO)C[C@@H]1C as the molecule, how does the activity score (inhibition) read?
Its activity score (inhibition) is -23.4% (inactive).

Which activity score (inhibition) does the source give for C[C@@H]1CCCCO[C@@H](CN(C)Cc2ccc(C(F)(F)F)cc2)[C@@H](C)CN([C@H](C)CO)C(=O)c2cc(NC(=O)Nc3ccccc3)ccc2O1 here?
Its activity score (inhibition) is 67.7% (active).

For C[C@@H]1CN([C@H](C)CO)C(=O)Cc2cc(NC(=O)Nc3ccc(F)cc3)ccc2O[C@@H]1CN(C)Cc1ccc2c(c1)OCO2, which activity score (inhibition) is on record?
The activity score (inhibition) was 1.98% (inactive).

For C[C@@H]1CN([C@H](C)CO)C(=O)c2cccc(NC(=O)NC3CCCCC3)c2O[C@H]1CN(C)Cc1ccc(C(F)(F)F)cc1, which activity score (inhibition) is on record?
Its activity score (inhibition) is 85.3% (active).

For COc1ccc(S(=O)(=O)Nc2ccc3c(c2)CC(=O)N([C@@H](C)CO)C[C@@H](C)[C@@H](CN(C)Cc2ccc(C(=O)Nc4ccccc4N)cc2)O3)cc1, which activity score (inhibition) is on record?
Its activity score (inhibition) is 54% (inactive).

For C[C@H]1CN([C@@H](C)CO)C(=O)Cc2cc(NC(=O)C3CC3)ccc2O[C@@H]1CN(C)C(=O)NC1CCCCC1, which activity score (inhibition) is on record?
The activity score (inhibition) was -11% (inactive).

For C[C@@H]1CN([C@H](C)CO)C(=O)c2cccc(NC(=O)C3CC3)c2O[C@@H]1CN(C)C(=O)Nc1ccccc1, which activity score (inhibition) is on record?
Its activity score (inhibition) is -22.6% (inactive).

With O=C(NO)c1cccc(C(=O)N/N=C/c2cccnc2Cl)c1 as the molecule, how does the activity score (inhibition) read?
The activity score (inhibition) was 1.22% (inactive).

For C[C@H]1CN([C@@H](C)CO)C(=O)Cc2cc(NS(=O)(=O)c3ccc(Cl)cc3)ccc2O[C@H]1CN(C)S(C)(=O)=O, which activity score (inhibition) is on record?
Its activity score (inhibition) is -19.4% (inactive).
